ChEMBL document CHEMBL3988442, “University of Dundee, Small-Polar-MMV Screening Library” (2021)

Molecular target: AMP-activated protein kinase, AMPK (Homo sapiens) (UniProt P54646+O43741+P54619+Q9UGJ0+Q9Y478+Q13131+Q9UGI9)
Experiment: AMP-dependent Kinase enzyme assay. An in vitro enzyme assay that detects ADP turnover that is directly proportional to AMPK activity. This uses naive AMPK that is activated during the assay with MK-8722
Format: functional
Parameters: scale not given: direction of the effect not stated beside the values
Details: 30 µM

**Q.** With `CC1(c2ncc(CN(CC(=O)O)Cc3ccccc3)cn2)CCCCO1` (stereo not given) as the molecule, how does the Percent Effect read?
**A.** 12.9%

**Q.** `Cc1ccc(CNC(CCO)C2CCCCC2)nc1` (stereo not given) was tested. Which Percent Effect did it give?
**A.** 2.17%

**Q.** For `O=C(CCn1ccnc1)N1CC[C@H](Oc2ccc(F)cc2)[C@@H](O)CC1`, which Percent Effect is on record?
**A.** 20.9%

**Q.** Which Percent Effect does the source give for `Cc1nonc1CN1CC[C@@](O)(C2CCC2)[C@H](C)C1` here?
**A.** -1.54%

**Q.** Which Percent Effect does the source give for `CN(Cc1ncnn1C1Cc2ccccc2C1)C1CCS(=O)(=O)C1` (stereo not given) here?
**A.** 1.61%

**Q.** Which Percent Effect does the source give for `Cc1nsc(N2CCN(CC(=O)N(C3CC3)C(C)C3CC3)CC2)n1` (stereo not given) here?
**A.** 7.84%

**Q.** Which Percent Effect does the source give for `Cc1cc(NCCNc2cccnc2)nc(N)n1` here?
**A.** -11.6%

**Q.** Which Percent Effect does the source give for `CC(C)c1nnc(CN2CC(n3cccn3)Cc3ccccc32)o1` (stereo not given) here?
**A.** -5.15%

**Q.** How did the Percent Effect turn out when `Cc1c(C(=O)N2CCC(C(=O)c3nc4ccccc4s3)CC2)cnn1C` was run?
**A.** 9.2%

**Q.** For `Cc1ccc(CNCc2cccc(NC(=O)CCN3CCOCC3)c2)s1`, which Percent Effect is on record?
**A.** -4.09%

**Q.** How did the Percent Effect turn out when `Cc1noc(-c2ccc(N(C)Cc3ccncn3)nc2)n1` was run?
**A.** 0.463%

**Q.** How did the Percent Effect turn out when `O=C(NCc1ccc(-n2cncn2)nc1)c1cc(Cl)ccn1` was run?
**A.** -4.58%

**Q.** With `CC(O)C(=O)N1CCC(c2[nH]ncc2-c2ccccc2)CC1` (stereo not given) as the molecule, how does the Percent Effect read?
**A.** -11.2%

**Q.** With `CNC(=O)C(C)NC(=O)c1cc(COc2ccc(OC)cc2Cl)[nH]n1` (stereo not given) as the molecule, how does the Percent Effect read?
**A.** -1.41%

**Q.** With `COc1cc(F)ccc1NC(=O)NCCNC(=O)OC(C)(C)C` as the molecule, how does the Percent Effect read?
**A.** -6.81%

**Q.** With `CN(C)S(=O)(=O)c1ccc(=O)n(CC2CCCO2)c1` (stereo not given) as the molecule, how does the Percent Effect read?
**A.** 20.4%

**Q.** With `CCCS(=O)(=O)NCc1ncc(C)c(OC)c1C` as the molecule, how does the Percent Effect read?
**A.** 6.9%

**Q.** For `Cc1cc(NC(C)c2n[nH]c(C)n2)n2nc(C)c(C)c2n1` (stereo not given), which Percent Effect is on record?
**A.** 20.5%

**Q.** How did the Percent Effect turn out when `Cn1cc(CC(=O)N2CCCC(c3cc(C(F)(F)F)[nH]n3)C2)cn1` (stereo not given) was run?
**A.** -6.59%

**Q.** With `Cc1cccc(Nc2noc3c2CN(C(=O)c2ccn(C)n2)CC3)c1C` as the molecule, how does the Percent Effect read?
**A.** 3.74%

**Q.** For `CN(CCn1cncc1-c1cnc(N2CCOCC2)nc1)C1CCCC1`, which Percent Effect is on record?
**A.** 12.2%

**Q.** With `CN1CCN(c2ncc(CNCCCc3cccc(F)c3)cn2)CC1` as the molecule, how does the Percent Effect read?
**A.** 4.72%

**Q.** With `COc1nccc(N2CC[C@H](N3CCOCC3)[C@H](CCCO)C2)c1C#N` as the molecule, how does the Percent Effect read?
**A.** -3.46%

**Q.** For `CC(Oc1cccc(Cl)c1)C(=O)Nc1cnn(CC(=O)NC2CC2)c1` (stereo not given), which Percent Effect is on record?
**A.** 1.4%

**Q.** Which Percent Effect does the source give for `CC(C)[C@@H]1CN(c2ccc(C(F)(F)F)cn2)C[C@H]1NS(C)(=O)=O` here?
**A.** 3.23%

**Q.** With `CC(C(=O)Nc1cccc(C(F)(F)F)c1)N(C)CCN1CCOCC1` (stereo not given) as the molecule, how does the Percent Effect read?
**A.** 8.76%

**Q.** For `CS(=O)(=O)NCC1(O)CCCN(C(=O)CCn2cc(Cl)cn2)CC1` (stereo not given), which Percent Effect is on record?
**A.** -0.47%

**Q.** With `Cc1[nH]nc(CCC(=O)N2C[C@H]3CC[C@@H]2CN(C(=O)N(C)C)C3)c1C` as the molecule, how does the Percent Effect read?
**A.** 0.209%

**Q.** How did the Percent Effect turn out when `CCn1cnnc1CN(C)C(=O)c1cc(COc2cccc(F)c2)[nH]n1` was run?
**A.** -0.905%

**Q.** How did the Percent Effect turn out when `CC(C)(C)CN(CCO)C(=O)Nc1cccc(N2CCNC2=O)c1` was run?
**A.** 2.19%

**Q.** How did the Percent Effect turn out when `C[C@@H]1CN(Cc2nc(C(N)=O)no2)CC[C@@]1(O)C1CCOCC1` was run?
**A.** 5.22%

**Q.** For `CC(=O)NCc1ccc(C(=O)N2CCCc3c(F)ccc(C)c32)o1`, which Percent Effect is on record?
**A.** 0.928%

**Q.** For `COc1ccc(CN(C)C(=O)CN2CC(n3cccn3)C2)cc1F`, which Percent Effect is on record?
**A.** -4.28%

**Q.** Which Percent Effect does the source give for `Cc1noc(OCC(=O)N2CCCCC2C)n1` (stereo not given) here?
**A.** -1.69%

**Q.** How did the Percent Effect turn out when `CN1CCC(N(CCc2ccccc2)C(=O)COCC2CCCO2)CC1` (stereo not given) was run?
**A.** -4.31%

**Q.** Which Percent Effect does the source give for `COc1ccc(F)cc1-c1ccccc1CC1CNCCNC1=O` (stereo not given) here?
**A.** 4.74%

**Q.** Which Percent Effect does the source give for `CC(C)C[C@@H](N)C(=O)N(C)Cc1csc(C(C)C)n1` here?
**A.** -10.4%

**Q.** With `CN(C)C(CNC(=O)c1ccnc(-n2cncn2)c1)c1ccccc1` (stereo not given) as the molecule, how does the Percent Effect read?
**A.** -0.565%

**Q.** How did the Percent Effect turn out when `O=C(Nc1ccccc1OCCc1ccccn1)N1CC[C@@H](O)C1` was run?
**A.** 8.55%

**Q.** `Cc1cc(C)c(C(=O)N(C)CCN(C)C(=O)OC(C)(C)C)[nH]1` was tested. Which Percent Effect did it give?
**A.** -0.277%
